GAA spleen mod – inhibits or activates alpha-glucosidase in human spleen homogenate. human spleen homogenate, 4-MU-alpha-glucoside fluorescence. Potency, µM (titrated, usually from 79.9 µM), for the others: top-dose activity change, negative = inhibition, usual class: inhibitors. 240,000 tested, 0.006% active. AID 2112;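 also: potency is read from the fitted curve at half-maximal effect; 0% = enzyme with vehicle and -100% = no enzyme basal signal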
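Human spleen homogenate (1 ug) with 4-methylumbelliferyl-alpha-D-glucopyranoside (1 mM final) in 50 mM citrate/phosphate pH 5.0, 0.01% Tween-20; 40 min at 37 C. Stopped at pH 10; 4-MU fluorescence Ex 365/Em 440 nm; AC50 by Hill fit.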
aGal spleen mod – inhibits or activates alpha-galactosidase in human spleen homogenate; human spleen homogenate, 4MU-alpha-Gal fluorescence, 40 min; Potency, µM (highest dose often 80 µM), without a hit: at the highest dose activity change, negative = inhibition, actives largely listed as inhibitors; 240,000 tested, 0.008% active;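 also: potency is read from the fitted curve at half-maximal effect; 0% = enzyme with vehicle and -100% = no enzyme basal signal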
Target sequence (P06280 32-429 limits assumed): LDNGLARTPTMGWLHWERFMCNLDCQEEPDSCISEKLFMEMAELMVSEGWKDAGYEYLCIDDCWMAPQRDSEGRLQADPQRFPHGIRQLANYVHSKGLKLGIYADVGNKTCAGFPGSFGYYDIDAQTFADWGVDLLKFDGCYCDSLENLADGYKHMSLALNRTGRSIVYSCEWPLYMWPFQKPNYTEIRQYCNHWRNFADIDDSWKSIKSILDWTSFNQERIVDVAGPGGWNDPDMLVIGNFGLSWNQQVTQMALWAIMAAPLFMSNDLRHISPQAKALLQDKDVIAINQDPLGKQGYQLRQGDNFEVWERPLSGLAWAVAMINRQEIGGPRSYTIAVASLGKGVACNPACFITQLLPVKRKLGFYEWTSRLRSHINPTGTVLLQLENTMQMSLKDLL
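qHTS titration in buffer at pH 5.0. Alpha-galactosidase activity in spleen homogenate was measured via 4-methylumbelliferone release from 1 mM fluorogenic substrate after 40 min at 37C and a pH 10 stop. AC50 came from Hill fits of control-normalized data.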
GAA inhib – inhibitors of human lysosomal alpha-glucosidase. P10253. purified human GAA, 4-MU-alpha-glucoside fluorescence. Potency, µM (top dose mostly 76.9 µM), for the others: top-dose activity change, negative = inhibition, actives largely listed as inhibitors. 200,000 tested, 0.005% active;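 also: potency is read from the fitted curve at half-maximal effect; plate controls were uninhibited enzyme wells for no effect and no-enzyme background for full effect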
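Activity normalized between no-enzyme (basal) and enzyme-only wells. Conditions: 4 nM human enzyme, 400 uM fluorogenic substrate, citrate/phosphate pH 5.0 with Tween-20, 20 min room temperature, compounds up to 77 uM.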
GLA inh pH 4.5 – blocks human alpha-galactosidase A at pH 4.5. P06280. purified enzyme, 4-MU-alpha-Gal fluorescence, pH 4.5. activity change, negative = inhibition, % at 105 µM. 230,000 tested, under 10 active. AID 1467;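 also: 0% = full activity with enzyme and -100% = basal without enzyme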
N370S GC – inhibitors or activators of N370S glucocerebrosidase for Gaucher disease; P04062; N370S GC spleen homogenate, 4MU-glucoside fluorescence; Potency, µM (series often up to 59.4 µM), inactives show at the top dose activity change, negative = inhibition, usual class: inhibitors; 330,000 tested, 0.092% active;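 also: potency is read from the fitted curve at half-maximal effect; 0% = full enzyme activity and -100% = no enzyme basal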
GAA glycogen – GAA glycogen-cleavage inhibition or activation; P10253; recombinant GAA, glycogen substrate, Amplex Red glucose oxidase fluorescence; Potency, µM (highest dose often 76.4 µM), without a hit: at the highest dose activity change, negative = inhibition, actives largely listed as inhibitors; 300,000 tested, 0.38% active; AID 2100;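 also: potency is read from the fitted curve at half-maximal effect; 0% = full enzyme reaction and -100% = no-enzyme basal signal; the screen sought inhibitors and activators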
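qHTS, 1536-well; enzyme 4 nM final; cpd up to 77 uM; substrate bovine liver glycogen 30 ug; 50 mM citrate/phosphate pH 5.0, 0.01% Tween-20; 37 C, 40 min; Amplex Red detection 45 min RT; Hill fit → AC50.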
The depositor's hits bear a star; ? = inconclusive; · = not tested or not shown; [ ] = dose if it differs, or a comment. A selection: hits, their analogues and other compounds. The true share with any hit is near 0.41%. Calls follow the shape of the dose curve; as a rule, active = well fitted curve in the direction sought with a large enough effect; inconclusive = small, poorly fitted or top-dose-only effect, or another doubt; inactive = no such curve, though single readings can be large; an effect the other way counts as inactive or inconclusive.

SMILES	GAA spleen mod	aGal spleen mod	GAA inhib	GLA inh pH 4.5	N370S GC	GAA glycogen
COC(=O)c1cn(CCOc2ccccc2)c2ccccc12	3%	-9%	-6%	-4	26%	-7%
CC1(C)CC(=O)C2=C(C1)NC1=C(C(=O)c3ccccc31)C2c1cc([N+](=O)[O-])ccc1O (stereo unspecified)	-4%	0%	·	-4	14µM*	-24%
COc1ccc(CN2CCNC(=O)C2CC(=O)NC2CCCC2)c(OC)c1 (stereo unspecified)	·	·	·	·	-6%	·
COc1cccc(C2CC(=O)Nc3c2c(=O)[nH]c2nc4ccccc4n32)c1 (stereo unspecified)	·	·	·	·	·	40µM*
CN=c1scc(C)n1/N=C/c1ccc(O)c(O)c1O	-14%	-7%	-14%	-6	·	11µM*
Cc1oc2cc(O)cc(C)c2c(=O)c1-c1cnn(-c2ccccc2)c1	-7%	0%	0%	6	11%	-6%
Cc1ccc(NC(=O)C2CCN(S(C)(=O)=O)CC2)cc1	-4%	8%	-3%	5	-21%	2%
CC1(C)CC(NC(=O)c2cccc(Cl)c2)CC(C)(C)N1	·	·	·	·	-6%	-11%[76.3 µM]
Cc1c(Nc2c3c(c(C#N)c4nc5ccccc5n24)CCC3)c(=O)n(-c2ccccc2)n1C	3%	21%	6%	-4	-8%	7µM*
Cc1ccc2nc(-c3ccc(O)cc3)c(Nc3ccc4c(c3)OCCO4)n2c1	4%	11%	1%[15.4 µM]	-12	?	14µM*
COc1ccc(CCNC(=O)C23CN(Cc4ccccc4)CC2C(c2cccc([N+](=O)[O-])c2)=NO3)cc1 (stereo unspecified)	1%	2%	-4%	-15	9%	-6%
Cc1ccc(Cl)cc1N1CCN(S(=O)(=O)c2ccc3[nH]c(=O)c(=O)[nH]c3c2)CC1	0%	6%	-4%	3	8.9µM*	3%
O=C(C1=C[C@@H](c2ccc(Br)cc2)C[C@@H](OCc2ccc(CO)cc2)O1)N1CCN(Cc2ccccc2)CC1	4%	2%	·	-2	14µM*	4%
Nc1nonc1N/N=C\c1ccccc1	0%	-3%	·	3	-10%	-24%
N/C(CN1CCCC1=O)=N\O	1%	-5%	-4%	-13	-2%	3%
Cc1cc(O)cc(C)c1Cl	-7%	-4%	·	2	-3%	·
O=C(Nc1ccc2c(c1)OCO2)C1CC(=O)N(c2cccc(Cl)c2)C1 (stereo unspecified)	·	·	·	·	-1%	-5%[76.3 µM]
Cc1ccc(/C=N/Nc2nc3ccccc3[nH]2)s1	2%	5%	-6%	-7	-21%	28µM*
CN(CCc1ccccn1)C(=O)Nc1ccc(C(C)(C)C)cc1	9%	1%	-6%	-11	-13%	-9%
C#CCOCCOCCOCCNc1nc(N2CCN(C(=O)CCCCCCCCCCNC(=O)[C@H](CCCCN)n3cc(CCO)nn3)CC2)nc(N2CCN(C(=O)CCCCCCCCCCNC(=O)[C@H](CCCCN)n3cc(C[C@@H](C)CC)nn3)CC2)n1	·	·	·	·	14µM*	·
N#CCC1c2ccccc2CCN1C(=O)Nc1ccc(C(F)(F)F)cc1 (stereo unspecified)	-10%	3%	7%	-9	6%	-5%
CC(C)NCC(O)Cn1c2c(c3ccccc31)CCc1c-2cnn1-c1ccccc1 (stereo unspecified)	-6%	13%	-8%	5	-12%	31µM*
CCOc1ccc(Cc2n[nH]c(=S)n2N)cc1	-4%	-1%	4%	12	0%	4%
CC(C)(C)NC(=S)Nc1ccc(Nc2ccccc2)cc1	?	0%	-8%	-7	16%	14µM*
CN(C)S(=O)(=O)c1cc(NC(=O)CN2CCN(c3ccccc3)CC2)ccc1Cl	-25%	0%	?	5	-4%	-8%
Nc1c(N)c2ccccc2oc1=O	-5%	-19%	-13%	8	-7%	7.1µM*
Cc1ccc(-c2ccc(NC(=O)C3C4C=CC(C4)C3C(=O)O)cc2)o1 (stereo unspecified)	-3%	0%	7%	-3	·	40µM*
C=CCNC(=S)Nc1ccc(N(C)C)cc1	-2%	-2%	-5%	-7	1%	3.1µM*
Cc1ccn2c(NC3CCCC3)c(-c3ccncc3)nc2c1	3%	6%	-10%	3[21.1 µM]	-3%	28µM*
CC1CC2=C(C(=O)O1)C(c1ccc(Cl)cc1)Nc1ccccc1N2 (stereo unspecified)	8%	-3%	-2%	-6	6%	8%

High-throughput results from PubChem.
